The source of these data is PubChem BioAssay (Tox21).

A short description of test [1]: qHTS assay to identify small molecule agonists of the vitamin D receptor (VDR) signaling pathway - cell viability counter screen (AID 743224). Note: nearly all actives have a fitted effect of over 50% in size. Note: potency is the fitted concentration of half-maximal effect. In short, it runs like this:
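Compounds were pin-transferred onto VDR-bla cells plated 4 h earlier; following 16 h incubation at 37C, cell viability was quantified by CellTiter-Glo luminescence after 30 min at room temperature.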
Background: qHTS replaces the single test concentration by a dilution series.

Test [2] is described as follows: qHTS assay to identify small molecule antagonists of the vitamin D receptor (VDR) signaling pathway - cell viability counter screen (AID 743225). Note: nearly all actives have a fitted effect of over 50% in size. Note: potency is the fitted concentration of half-maximal effect. In short, it runs like this: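 VDR-bla HEK 293T cells, 4 h pre-incubation at 37C, then compound plus 1-alpha,25-dihydroxyvitamin D3 (3 nM final) for 16 h. After the beta-lactamase FRET read, CellTiter-Glo was added to the same wells; luminescence after 30 min at room temperature.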

A short description of test [3]: qHTS assay to identify small molecule agonists of the NFkB signaling pathway (AID 1159509; active = well fitted curve in the direction sought with a large enough effect in the signal ratio in the repeat runs, not every such curve was filed as active; the % refers to the signal ratio). The gist of the method: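 Agonist activity was read as beta-lactamase-driven FRET change (460 and 530 nm emission, 405 nm excitation) following 1.5 hr substrate loading at room temperature. Beforehand, ME-180 NFkB-bla reporter cells were treated with compounds for 5 hr at 37 C.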

Test [4] is described as follows: qHTS assay to identify small molecule agonists of the NFkB signaling pathway - cell viability counter screen (AID 1159515; calls by dose curve; note: nearly all actives have a fitted effect of over 55% in size). In short, it runs like this:
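Parallel cytotoxicity counter screen in ME-180 cells carrying an NFkB-response-element beta-lactamase reporter, 2,000 cells/well. Compound exposure lasted 5 hr at 37 C, 5% CO2. Cell viability was quantified by CellTiter-Glo luminescence.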

In test [5] the target is Nuclear receptor ROR-gamma (Homo sapiens) (UniProt P51449). The test can be described thus: qHTS assay to identify small molecule antagonists of the retinoid-related orphan receptor gamma (ROR-gamma) signaling pathway (AID 1159521; note: nearly all actives have a fitted effect of over 50% in size; note: potency is the fitted concentration of half-maximal effect). The gist of the method: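 Tet-on RORγ CHO cells carrying a ROR response element–luciferase reporter were pretreated with compounds for 2 h, then induced with 1 uM (final) doxycycline hyclate for 16 h at 37 C. Antagonism was read as decreased ONE-Glo luminescence.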

Test [6] is described as follows: qHTS assay to identify small molecule agonists of the AP-1 signaling pathway - cell viability counter screen (AID 1159525; calls by dose curve; note: nearly all actives have a fitted effect of over 55% in size). The gist of the method:
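Intracellular ATP by Cell Titer Glo luminescence (30 min, RT) in the same ME-180 AP-1-bla wells after the 5 h compound exposure at 37 °C. Normalised to tetra n-octyl ammonium bromide and DMSO controls.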

Test [7] is described as follows: qHTS assay to identify small molecule agonists of the AP-1 signaling pathway (AID 1159526; calls by dose curve).
Test [8] has as its target Retinoic acid receptor RXR-alpha (Homo sapiens) (UniProt P19793). The test is described as follows: qHTS assay to identify small molecule agonists of the RXR signaling pathway (AID 1159527; calls by dose curve; note: nearly all actives have a fitted effect of over 35% in size). The gist of the method: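 GeneBLAzer RXR-alpha-UAS-bla HEK 293T cells in medium with 2% charcoal-stripped FBS, pre-incubated 5 hr at 37 C, then exposed to compounds 16 hr. Beta-lactamase reporter read by FRET substrate, 2 hr room temperature, 460/530 nm emission.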

Test [9] can be described thus: qHTS assay to identify small molecule agonists of the RXR signaling pathway - cell viability counter screen (AID 1159529). Note: nearly all actives have a fitted effect of over 50% in size. Note: potency is the fitted concentration of half-maximal effect. In short, it runs like this:
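RXR-alpha-UAS-bla HEK 293T cells in medium with 2% charcoal-stripped FBS were preincubated 5 hr, then exposed to compounds for 16 hr at 37 C. Viability was read as CellTiter-Glo luminescence after 30 min at room temperature.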

A short description of test [10]: qHTS assay to identify small molecule antagonists of the retinoid acid receptor (RAR) signaling pathway - cell viability counter screen (AID 1159551). Note: nearly all actives have a fitted effect of over 35% in size. In short, it runs like this: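 ATP-based viability, C3RL4 cells, 6 h at 37 C with 1 uM final retinol co-added after compound; luminescence read 30 min post CellTiter-Glo, RT.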
Test [11] in a line: qHTS assay to identify small molecule antagonists of the estrogen related receptor (ERR) signaling pathway - cell viability counter screen (AID 1224818).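 Note: viability measured after 17.5 h of compound exposure.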 In short, it runs like this: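 Quantitative high-throughput viability counter screen in ERR cells. Compounds (DMSO) incubated 17.5 h at 37 C; read-out was CellTiter-Fluor fluorescence.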
Test [12] can be described thus: qHTS assay to identify small molecule antagonists of the estrogen related receptor signaling pathway with the pleiotropic PPARgamma coactivator (PGC) cell viability counter screen (AID 1224822). The gist of the method: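 Cytotoxicity in the PGC/ERR cell line is assessed with CellTiter-Fluor, read as fluorescence intensity 30 min after reagent addition, following 17.5 h compound treatment at 37 C.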

A short description of test [13]: qHTS assay to identify small molecule antagonists of the retinoid-related orphan receptor gamma (ROR-gamma) signaling pathway - cell viability counter screen (AID 1159520). Note: nearly all actives have a fitted effect of over 50% in size. In short, it runs like this: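 Cytotoxicity was read from cellular ATP (CellTiter-Glo luminescence) after 16 hr at 37 C with 1 uM doxycycline induction. The inducer was added 2 hr after compound transfer to Tet-on ROR gamma CHO cells.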

Test [14] can be described thus: qHTS assay to identify small molecule agonists of the endoplasmic reticulum stress response signaling pathway (AID 1159516; active = well fitted activation curve with a large enough effect in the signal ratio in the repeat runs, not every such curve was filed as active; the % refers to the signal ratio). The gist of the method: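 Using a HeLa line with an ESRE-driven beta-lactamase gene, agonist activity was measured by FRET substrate fluorescence (460 and 530 nm emission) after cells were treated with compounds for 5 hr at 37 C and 5% CO2.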

Test [15] in a line: qHTS assay to identify small molecule agonists of the endoplasmic reticulum stress response signaling pathway - cell viability counter screen (AID 1159517; calls by dose curve; note: nearly all actives have a fitted effect of over 50% in size; note: potency is the fitted concentration of half-maximal effect). In short, it runs like this: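 ESRE-bla HeLa cells (1,500/well) were plated overnight at 37 C and exposed to compounds for 5 hr. After the 2 hr beta-lactamase substrate read, CellTiter-Glo went into the same wells, and luminescence was read after 30 min at room temperature.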

Test [16] can be described thus: qHTS assay to identify small molecule antagonists of the retinoic acid receptor (RAR) signaling pathway (AID 1159552; note: nearly all actives have a fitted effect of over 50% in size). The gist of the method:
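RARE-luc C3RL4 cells; cpds + 1 uM (final) retinol, 6 hr, 37 C/5% CO2; luciferase reagent, 30 min RT, luminescence readout. Inhibitors of retinol-driven signal scored.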

The nature of test [17]: qHTS assay to identify small molecule agonists of the retinoic acid receptor (RAR) signaling pathway (AID 1159553). The note with it: C3RL4 RARE luciferase reporter, agonist, 6 h; activation: at 73.3 µM (top of the series) unless noted. In short, it runs like this: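 Quantitative high-throughput format: the Tox21 10K library was tested on C3RL4 RARE-luciferase cells for 6 hr at 37 C and 5% CO2, with luminescence measured after a 30 min room-temperature reagent step.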

Where “and” joins values, the source holds several entries; their conditions need not be identical. Identical values can stand only once. Records with an inconclusive call do not appear. Calls of active or inactive are those of the source. Unless noted, calls come from the whole dose curve; as a rule, active = well fitted curve in the direction sought with a large enough effect in the repeat runs; inconclusive = weak or mixed curves; inactive = no such curve, though single readings can be large; an effect the other way counts as inactive or inconclusive.

Retinoic acid receptor RXR-alpha (Homo sapiens), sequence (P19793 whole entry, looked up): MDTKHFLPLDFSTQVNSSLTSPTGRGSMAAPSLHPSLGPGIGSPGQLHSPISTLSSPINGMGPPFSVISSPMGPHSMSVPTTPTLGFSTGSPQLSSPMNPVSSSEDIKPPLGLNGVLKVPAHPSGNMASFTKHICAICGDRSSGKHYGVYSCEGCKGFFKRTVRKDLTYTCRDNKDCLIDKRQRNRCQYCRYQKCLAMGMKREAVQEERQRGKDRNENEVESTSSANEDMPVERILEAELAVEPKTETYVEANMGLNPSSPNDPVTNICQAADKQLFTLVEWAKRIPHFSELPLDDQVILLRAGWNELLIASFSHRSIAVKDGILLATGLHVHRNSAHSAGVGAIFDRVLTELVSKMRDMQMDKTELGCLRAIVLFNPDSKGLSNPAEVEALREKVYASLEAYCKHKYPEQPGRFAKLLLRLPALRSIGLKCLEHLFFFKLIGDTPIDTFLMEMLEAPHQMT

`O=C1C=CC(=O)C=C1`: the Potency result in [1], in test [2], in test [4], in [5], in test [6] and in test [8] was “inactive” throughout. Also, the Potency entry in [9], in test [10] and in test [12] was “inactive” each time. Moreover, the molecule was called inactive in test [3], in test [7] and in [11].
`O=c1oc2ccccc2c(O)c1C(CC(O)c1ccc(-c2ccc(Br)cc2)cc1)c1ccccc1` (stereo unspecified): the Potency entry in test [1], in test [4], in test [13], in test [6] and in test [10] was “inactive” each time. In addition, the outcome in test [3] was inactive. Moreover, the Potency in [5] is 57.9 µM (active).
For the molecule `CCOC(=S)S`, the Potency in test [1] was 24.5 µM (active) and 20.7 µM (active); in test [5], 13.7 µM (active) and 16.3 µM (active); in [9] it was 23.3 µM (active). The Potency entry in test [2], in test [4], in [15] and in test [16] was “inactive” throughout. The molecule was classed as inactive in [3], in test [14] and in test [7].
Turning to `CC(C)(c1cc(Cl)c(O)c(Cl)c1)c1cc(Cl)c(O)c(Cl)c1`, the Potency result in test [1], in test [2], in test [4], in test [13], in test [5] and in test [6] was “inactive” each time. Moreover, the Potency result in [8] and in test [9] was “inactive” in each case. Besides, the result in test [3] and in test [14] was inactive. In addition, the Potency in test [15] was 43.7 µM (active) and 43.6 µM (active).
Regarding `NNC(=S)NN`, the Potency entry in test [1], in test [2], in test [4], in test [15], in test [13] and in test [6] was “inactive” each time. Further, the Potency entry in test [10] is “inactive”. Besides, the molecule was classed as inactive in test [3] and in test [14]. Besides, the Potency in test [5] was 56 µM (active).
With `CC(C)Oc1cc(-n2nc(C(C)(C)C)oc2=O)c(Cl)cc1Cl`, the Potency in [1] was 12.3 µM (active); in test [2] it was 13.8 µM (active). In addition, the molecule was called inactive in test [3], in test [14] and in test [7]. Besides, the Potency entry in test [4], in test [15], in test [13], in test [6], in [10] and in [17] was “inactive” throughout.
Regarding `CCOC(=O)C(C)OC(=O)c1cc(Oc2ccc(C(F)(F)F)cc2Cl)ccc1[N+](=O)[O-]` (stereo unspecified), the Potency result in [1], in [2], in [4], in test [15], in test [13] and in test [6] was “inactive” throughout. The Potency entry in test [8], in test [9], in test [10], in [16] and in [17] was “inactive” each time. Further, the call in test [3], in test [14] and in [7] was inactive.
Take `O=C(NC(=O)c1c(F)cccc1F)Nc1ccc(Cl)cc1`: the Potency result in test [1], in [2], in test [4], in test [15], in [13] and in test [5] was “inactive” throughout. Besides, the Potency result in [6], in test [8], in test [9], in test [10] and in test [16] was “inactive” each time. The call in [3] and in test [7] was inactive.
With `CCOc1cc(Oc2ccc(C(F)(F)F)cc2Cl)ccc1[N+](=O)[O-]`, the Potency result in test [1], in test [2], in test [4], in test [15], in [13] and in [6] was “inactive” throughout. Besides, the Potency result in [8], in [9], in [10], in test [16] and in test [17] was “inactive” each time. In addition, the outcome in [3], in test [14] and in test [7] was inactive.
With `CC(C)NC(C)C`, the Potency result in [1], in test [2], in test [15], in test [13], in test [5] and in [6] was “inactive” throughout. The Potency result in [8], in [9], in test [10], in test [16] and in [17] was “inactive” throughout. Moreover, the call in test [3], in [14] and in test [7] was inactive.
